About 83,000 compounds went through this panel and 20% of them were active in at least one assay; those are over-represented in the sample as a whole.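 48-hour exposure, single concentration, 96-well plates; percent growth endpoint where 0 means no net growth. Active: below 10.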 The source made the active and inactive calls.
Tests used:
Assay in all cases: NCI-60 one-dose screen, 48 h (100 = growth as untreated, 0 = no growth, -100 = all killed)
Conditions in all cases: 10 µM unless noted
HCT-15 colon = tested on: HCT-15 colon
HT29 colon = tested on: HT29 colon
SNB-75 CNS = tested on: SNB-75 CNS
SNB-19 CNS = tested on: SNB-19 CNS
PC-3 prostate = tested on: PC-3 prostate
SK-MEL-5 melanoma = tested on: SK-MEL-5 melanoma
UACC-62 melanoma = tested on: UACC-62 melanoma
SK-MEL-28 melanoma = tested on: SK-MEL-28 melanoma
LOX IMVI melanoma = tested on: LOX IMVI melanoma
U251 CNS = tested on: U251 CNS

Measured: growth

CC(=O)N1N=C(c2ccc(C)cc2)CC1c1ccc(Oc2ccc(Br)cc2)cc1 (stereo not drawn)
inactive: HCT-15 colon 80.4% | HT29 colon 79% | SNB-75 CNS 73.7% | SNB-19 CNS 84.9% | PC-3 prostate 87% | SK-MEL-5 melanoma 91.7% | UACC-62 melanoma 64.4% | SK-MEL-28 melanoma 105%

C=C(C)[C@@H]1CC[C@]2(C)[C@H](CC[C@@H]3[C@H]4[C@H]5OC[C@@]4(CCC5(C)C)CC[C@]32C)[C@@]1(C)CCCN
active: HCT-15 colon -79.6% | HT29 colon 6.05%
inactive: SNB-75 CNS 95.2% | SNB-19 CNS 94.2% | PC-3 prostate 64% | SK-MEL-5 melanoma 97.4% | UACC-62 melanoma 98.5% | SK-MEL-28 melanoma 34.7%

COC(=O)[C@]12CC[C@@H](C)[C@H](C)[C@@H]1C1=CC[C@@H]3[C@@]4(C)C=C(O)C(=O)C(C)=C4CC[C@@]3(C)[C@]1(C)CC2
inactive: HCT-15 colon 25.2% | HT29 colon 11.7% | SNB-75 CNS 63% | SNB-19 CNS 59.9% | PC-3 prostate 12.7% | SK-MEL-5 melanoma 29.5% | LOX IMVI melanoma 16.5%

NNC(=O)c1nc2ccccc2[nH]1
inactive: HCT-15 colon 108% | HT29 colon 103% | SNB-75 CNS 97.4% | SNB-19 CNS 103% | PC-3 prostate 96.7% | SK-MEL-5 melanoma 103% | LOX IMVI melanoma 95.3% | SK-MEL-28 melanoma 111%

COCCNC1=C(Cl)C(=O)c2ccccc2C1=O
inactive: HCT-15 colon 90.3% | HT29 colon 101% | SNB-75 CNS 74.5% | SNB-19 CNS 102% | PC-3 prostate 117% | UACC-62 melanoma 90.9% | SK-MEL-28 melanoma 109%
active: SK-MEL-5 melanoma -6.75%

C=C1C(=O)O[C@H]2[C@H]1CC/C(Cn1cc(-c3ccc(F)cc3)nn1)=C\CC[C@@]1(C)O[C@@H]21
active: HCT-15 colon -78.8% | HT29 colon -84.8% | LOX IMVI melanoma -89.3%
inactive: SNB-75 CNS 85.5% | SNB-19 CNS 66.8% | PC-3 prostate 28.5% | SK-MEL-5 melanoma 36.3%

C=C(C)[C@@H]1CC[C@]2(C(=O)O)CC[C@]3(C)[C@H](CC[C@@H]4[C@@]5(C)C/C(=C/c6cccc(I)c6)C(=O)C(C)(C)[C@@H]5CC[C@]43C)[C@@H]12
active: HT29 colon 9.1% | SNB-75 CNS -36.5%
inactive: HCT-15 colon 19.4% | SNB-19 CNS 38% | PC-3 prostate 15.5% | SK-MEL-5 melanoma 13.9% | UACC-62 melanoma 30.9% | SK-MEL-28 melanoma 75.4%

C[N+](C)(CCCCCC[N+](C)(C)C1c2ccccc2-c2ccccc21)C1c2ccccc2-c2ccccc21
inactive: HCT-15 colon 105% | HT29 colon 110% | SNB-75 CNS 95% | SNB-19 CNS 105% | PC-3 prostate 98.2% | SK-MEL-5 melanoma 111% | UACC-62 melanoma 108% | LOX IMVI melanoma 104% | SK-MEL-28 melanoma 111%

CCc1nnc(NC(=O)c2ccoc2COc2ccccc2)s1
active: SNB-75 CNS 8.1%
inactive: HCT-15 colon 24.3% | HT29 colon 28.6% | SNB-19 CNS 42.4% | PC-3 prostate 67% | SK-MEL-5 melanoma 44.5% | UACC-62 melanoma 34.8% | SK-MEL-28 melanoma 51.2%

COc1ccc2[nH]c(-c3ccc(Cl)cc3)cc(=O)c2c1
inactive: HCT-15 colon 96.4% | HT29 colon 96.3% | SNB-75 CNS 93.4% | SNB-19 CNS 96% | PC-3 prostate 88% | SK-MEL-5 melanoma 95.6% | LOX IMVI melanoma 100% | SK-MEL-28 melanoma 104%

COc1cc(-c2nc(-c3ccccc3)c(-c3ccccc3)[nH]2)cc(OC)c1O
inactive: HCT-15 colon 11.1% | SNB-75 CNS 29.7% | SNB-19 CNS 20.1%
active: HT29 colon 0.965% | PC-3 prostate -58.6% | SK-MEL-5 melanoma -8.78% | UACC-62 melanoma -60.6% | LOX IMVI melanoma -47.7% | SK-MEL-28 melanoma -4.06%

COc1ccc(-c2n/c(=C\c3c(O)[nH]c4ccc(OC)cc34)cc3c2=Nc2ccccc2-3)cc1
inactive: SNB-75 CNS 30.4% | SNB-19 CNS 38.4% | PC-3 prostate 75.8% | SK-MEL-5 melanoma 18.5% | LOX IMVI melanoma 27.4%
active: HT29 colon -47.4% | U251 CNS -79.3% | UACC-62 melanoma -56.4% | SK-MEL-28 melanoma -89.9%

C=COCCCCCCCCCCCCCCCCCC
inactive: HCT-15 colon 114% | HT29 colon 102% | SNB-75 CNS 122% | SNB-19 CNS 96.9% | PC-3 prostate 84.5% | SK-MEL-5 melanoma 112% | UACC-62 melanoma 88.6% | SK-MEL-28 melanoma 104%

c1ccc2[nH]c(-c3ccc(Nc4nc(N5CCCCC5)nc(N5CCOCC5)n4)cc3)nc2c1
active: HCT-15 colon -33.9% | HT29 colon -28.2% | SNB-75 CNS -0.681% | SK-MEL-5 melanoma -90.7% | LOX IMVI melanoma -77.1% | SK-MEL-28 melanoma -30.2%
inactive: SNB-19 CNS 10.4% | PC-3 prostate 12.4%

O=C1NC(c2ccc(Cl)c(Cl)c2)=C/C1=C\c1ccccc1
inactive: HCT-15 colon 69% | HT29 colon 87.7% | SNB-75 CNS 63.1% | SNB-19 CNS 80% | PC-3 prostate 79.2% | SK-MEL-5 melanoma 97.3% | UACC-62 melanoma 86.7% | SK-MEL-28 melanoma 104%

COc1cc(/C=N/NC(=S)NNC(=S)NC2CCCCC2)cc(OC)c1OC
inactive: HCT-15 colon 91.9% | HT29 colon 108% | SNB-75 CNS 91.5% | SNB-19 CNS 98.3% | PC-3 prostate 81.3% | SK-MEL-5 melanoma 92.5% | UACC-62 melanoma 85.8% | SK-MEL-28 melanoma 99%

Cn1cc(-c2csc(-c3c[nH]c4ccccc34)n2)c2cccnc21
inactive: HCT-15 colon 25.6% | HT29 colon 10.2% | SNB-19 CNS 47.2% | PC-3 prostate 22.1% | SK-MEL-5 melanoma 11.1% | UACC-62 melanoma 44.7% | SK-MEL-28 melanoma 53.9%
active: SNB-75 CNS -5.48%

COc1ccc(/C=C/C(=O)NCCO)cc1
inactive: HCT-15 colon 98% | HT29 colon 96.1% | SNB-75 CNS 80.7% | SNB-19 CNS 111% | PC-3 prostate 91.8% | SK-MEL-5 melanoma 101% | LOX IMVI melanoma 95.9% | SK-MEL-28 melanoma 104%

CCCCC(=O)OC1CCCCC1C (stereo not drawn)
inactive: HCT-15 colon 108% | HT29 colon 88.2% | SNB-75 CNS 87.6% | SNB-19 CNS 100% | PC-3 prostate 68.1% | SK-MEL-5 melanoma 91.2% | LOX IMVI melanoma 97.9% | SK-MEL-28 melanoma 98.4%

COc1ccc2c(c1)c(-c1nc(-c3cn(C)c4ncccc34)cs1)cn2CCN
inactive: HCT-15 colon 58.5% | HT29 colon 74.5% | SNB-75 CNS 78.2% | SNB-19 CNS 80.7% | PC-3 prostate 70.2% | SK-MEL-5 melanoma 60.3% | LOX IMVI melanoma 68.1% | SK-MEL-28 melanoma 99%

O=C(O)/C(=C/c1ccc(O)cc1)c1ccccc1
inactive: HT29 colon 104% | SNB-75 CNS 88.4% | SNB-19 CNS 99.7% | U251 CNS 93.7% | PC-3 prostate 90.4% | SK-MEL-5 melanoma 95.5% | UACC-62 melanoma 107% | SK-MEL-28 melanoma 102%

CC(C)(C)c1ccc(OCCCCCCCN2CCNCC2)cc1
inactive: SNB-75 CNS 51.8% | SNB-19 CNS 54.4% | U251 CNS 12.9% | PC-3 prostate 28.1% | SK-MEL-5 melanoma 43.9% | SK-MEL-28 melanoma 53%
active: HT29 colon 6.93% | LOX IMVI melanoma -77.8%

Cc1ccc(NC2CC(=O)N(c3c(C)cc(C)cc3C)C2=O)c(C)c1 (stereo not drawn)
inactive: HT29 colon 106% | SNB-75 CNS 105% | SNB-19 CNS 92.6% | U251 CNS 95.8% | PC-3 prostate 95.3% | SK-MEL-5 melanoma 99.9% | UACC-62 melanoma 94.3% | SK-MEL-28 melanoma 109%

COC(=O)[C@]12CC[C@@H](C)[C@H](C)[C@@H]1C1=CC[C@@H]3[C@@]4(C)C[C@@H](OC(C)=O)[C@H](O)[C@@](C)(CO)[C@@H]4[C@H](O)C[C@@]3(C)[C@]1(C)CC2
active: HT29 colon -95.4% | SNB-75 CNS -83.1% | SNB-19 CNS -71.7% | U251 CNS -84.1% | PC-3 prostate -100% | SK-MEL-5 melanoma -98.5% | LOX IMVI melanoma -100% | SK-MEL-28 melanoma -86%

COc1ccc(-c2cc(/C=C/C(=O)c3ccc(OC)c(OC)c3)[nH]n2)cc1
active: HT29 colon 1.11% | SNB-75 CNS 9.56% | U251 CNS 4.42% | PC-3 prostate 4.36%
inactive: SNB-19 CNS 27% | SK-MEL-5 melanoma 51.3% | UACC-62 melanoma 37.3% | SK-MEL-28 melanoma 53.9%

O=C(O[C@@H]1Cc2c(O)cc(O)cc2O[C@@H]1c1cc(O)c(O)c(O)c1)c1cc(O)c2c(c1)OCO2
inactive: HT29 colon 95.3% | SNB-75 CNS 93.8% | SNB-19 CNS 104% | U251 CNS 83.4% | PC-3 prostate 83.6% | SK-MEL-5 melanoma 98.5% | LOX IMVI melanoma 95.6% | SK-MEL-28 melanoma 101%

C/C(=C(/c1ccccc1)c1ccc(N2C(=O)c3cccc4c(NCc5ccccc5)ccc(c34)C2=O)cc1)c1ccccc1
inactive: HT29 colon 112% | SNB-75 CNS 94.6% | SNB-19 CNS 96.8% | U251 CNS 99.5% | PC-3 prostate 82.1% | SK-MEL-5 melanoma 99.3% | UACC-62 melanoma 80.3% | SK-MEL-28 melanoma 107%

Cc1ccc(-c2nc([P+](c3ccccc3)(c3ccccc3)c3ccccc3)c(N3CCOCC3)o2)cc1
active: HT29 colon -0.839% | SNB-75 CNS 0.0247% | PC-3 prostate -18.8% | SK-MEL-5 melanoma -95.5% | UACC-62 melanoma -29.4%
inactive: SNB-19 CNS 11.5% | U251 CNS 12.4% | SK-MEL-28 melanoma 29.9%

c1cnc2[nH]cc(-c3csc(-c4cn(CCCN5CCCCC5)c5ccccc45)n3)c2c1
active: HT29 colon -55.8% | SK-MEL-5 melanoma -80.1% | LOX IMVI melanoma -67.6% | SK-MEL-28 melanoma -68.4%
inactive: SNB-75 CNS 60.2% | SNB-19 CNS 39.2% | U251 CNS 10.4% | PC-3 prostate 34.9%

Reference: PubChem BioAssay (NCI)
